# Measurements taken from article PMC7826789 (International Journal of Molecular Sciences, 2021).
# Columns and labels:
# Details in all cases: Compound Concentration (nM):1000
# ACVR2B = tested on: ACVR2B
# ACVRL1 = tested on: ACVRL1
# ADCK3 = tested on: T1, ADCK3
# T1 construct: gene CABC1
# ADCK4 = tested on: ADCK4
# AKT1 = tested on: AKT1
# AKT2 = tested on: AKT2
# AKT3 = tested on: AKT3
# ALK(C1156Y) = tested on: ALK(C1156Y)
# ALK(L1196M) = tested on: ALK(L1196M)
# ALK = tested on: ALK
# AMPK-alpha1 = tested on: T2, AMPK-alpha1
# T2 construct: gene PRKAA1
# AMPK-alpha2 = tested on: T3, AMPK-alpha2
# T3 construct: gene PRKAA2
# ANKK1 = tested on: ANKK1
# ARK5 = tested on: T4, ARK5
# T4 construct: gene NUAK1
# ASK1 = tested on: T5, ASK1
# T5 construct: gene MAP3K5
# ASK2 = tested on: T6, ASK2
# T6 construct: gene MAP3K6
# AURKA = tested on: AURKA
# AURKB = tested on: AURKB
# AURKC = tested on: AURKC
# AXL = tested on: AXL
# 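Also: KINOMEscan scanMAX binding as percent activity remaining versus control; lower means stronger binding.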
SMILES,Percent Control (ACVR2B),Percent Control (ACVRL1),Percent Control (ADCK3),Percent Control (ADCK4),Percent Control (AKT1),Percent Control (AKT2),Percent Control (AKT3),Percent Control (ALK(C1156Y)),Percent Control (ALK(L1196M)),Percent Control (ALK),Percent Control (AMPK-alpha1),Percent Control (AMPK-alpha2),Percent Control (ANKK1),Percent Control (ARK5),Percent Control (ASK1),Percent Control (ASK2),Percent Control (AURKA),Percent Control (AURKB),Percent Control (AURKC),Percent Control (AXL)
COc1cccc(-c2c[nH]c3c(N/N=C/c4ccncc4)ncnc23)c1 [GW814408X],71%,59%,100%,36%,100%,100%,100%,97%,99%,100%,100%,85%,100%,100%,100%,100%,82%,75%,48%,71%
NS(=O)(=O)c1ccc(N/N=C2\C(=O)Nc3ccc(C(=O)NCc4ccncc4)cc32)cc1 [GW300657X],100%,100%,87%,100%,82%,100%,100%,83%,82%,77%,78%,83%,27%,86%,100%,70%,57%,59%,76%,95%
CN(C)c1cc2c(Nc3ccc4c(cnn4Cc4ccccc4)c3)ncnc2cn1 [GW282974X],100%,87%,98%,100%,79%,100%,100%,97%,94%,100%,90%,100%,100%,100%,100%,73%,74%,100%,92%,98%
NS(=O)(=O)c1ccc(Nc2ncc(-c3ccccc3)o2)cc1 [GW572399X],100%,100%,100%,100%,100%,100%,100%,96%,96%,87%,100%,95%,82%,100%,100%,77%,100%,43%,100%,100%
O=C(Nc1n[nH]c2nc(-c3ccc(O)cc3)c(Br)cc12)C1CC1 [SB-725317],79%,65%,100%,100%,100%,100%,85%,54%,87%,75%,100%,100%,100%,100%,100%,100%,100%,91%,59%,100%
COc1cc(/C=N/Nc2ncnc3[nH]ncc23)ccc1O [GW578748X],40%,67%,100%,100%,100%,100%,100%,82%,75%,98%,79%,54%,21%,100%,100%,75%,41%,56%,58%,65%
C/C(Nc1ccc(S(N)(=O)=O)cc1)=C1/C(=O)Nc2ccccc21 [GW335962X],100%,78%,100%,100%,81%,94%,88%,54%,60%,54%,78%,87%,50%,100%,100%,69%,66%,16%,71%,73%
CCn1c(-c2nonc2N)nc2c(C#CC(C)(C)O)nc(OCCNC)cc21.Cl [GSK949675],99%,100%,100%,100%,3.7%,3.1%,0.2%,95%,100%,85%,100%,100%,100%,100%,95%,100%,90%,100%,100%,100%
COc1ccc2cc(-c3c(-c4ccncc4)nc(-c4ccc(S(C)(=O)=O)cc4C)n3C)ccc2c1 [SB-633825],84%,100%,100%,80%,100%,94%,100%,70%,73%,58%,53%,90%,100%,100%,83%,74%,87%,66%,85%,88%
Cl.O=C(O[C@H]1CN[C@H](C#Cc2cc3ncnc(Nc4ccc5c(cnn5Cc5ccccc5)c4)c3s2)C1)N1CCOCC1 [GSK200398A],100%,82%,100%,100%,92%,100%,100%,94%,88%,100%,100%,92%,100%,91%,100%,88%,71%,84%,100%,100%
COc1ccc(COc2ccc(Cc3cnc(N)nc3N)cc2OC)cc1 [GW632580X],100%,100%,92%,100%,75%,100%,100%,94%,87%,98%,89%,99%,81%,100%,80%,85%,76%,100%,100%,100%
CN(C)CCNC(=O)Nc1ccc(N(C)c2ccnc(Nc3ccc(CS(C)(=O)=O)cc3)n2)cc1.Cl [GW830900A],88%,100%,100%,79%,100%,100%,100%,70%,85%,71%,87%,74%,88%,48%,100%,80%,8.8%,4.4%,4.5%,58%
COc1cc(C)c(N(C)C(=O)CN(C)C)cc1Nc1nc(Nc2cccc(F)c2C(N)=O)c2cc[nH]c2n1 [GSK2219385],100%,100%,80%,100%,98%,85%,100%,4.5%,13%,1.7%,100%,100%,94%,86%,100%,70%,85%,93%,90%,76%
Cl.O=C(Nc1ccc(Oc2ccc3[nH]c(NC(=O)c4ccco4)nc3c2)cc1)Nc1cc(C(F)(F)F)ccc1F [GW683134A],100%,76%,100%,100%,100%,100%,100%,92%,92%,88%,67%,82%,100%,100%,100%,93%,98%,13%,56%,0%
O=C1Nc2ccc(C(=O)c3ccco3)cc2C1=Cc1cc(Cl)c(O)c(Cl)c1 [GW406108X],86%,100%,90%,99%,100%,100%,100%,76%,86%,89%,90%,94%,9.2%,100%,100%,72%,35%,22%,58%,100%
CC1=C(C(=O)Nc2ccc3[nH]ncc3c2)C(c2ccc(Cl)c(Cl)c2)CC(=O)N1 (stereo not shown) [GSK299115A],69%,100%,99%,92%,100%,100%,100%,100%,100%,77%,67%,97%,100%,85%,98%,82%,45%,60%,56%,100%
Cc1cc(O)cc(C)c1/C=C/c1cncc(C(N)=O)c1 [GW435821X],7.1%,2.6%,100%,100%,96%,100%,100%,96%,88%,100%,100%,83%,85%,100%,100%,79%,85%,100%,100%,100%
C[C@@H](Oc1cc(-n2cnc3ccc(OC4CCN(C)CC4)cc32)sc1C(N)=O)c1ccccc1Cl [GSK579289A],60%,100%,97%,20%,100%,100%,100%,82%,81%,87%,45%,100%,63%,19%,99%,66%,76%,94%,65%,67%
COc1ccccc1-c1cc(/C=C2\C(=O)Nc3ncc(Br)cc32)cc(Br)c1O [GW442130X],100%,95%,100%,100%,93%,100%,100%,100%,100%,100%,100%,94%,100%,100%,98%,100%,25%,48%,80%,92%
Cl.O=C(Nc1ccc(Oc2ccc3[nH]c(NC(=O)c4ccccc4)nc3c2)cc1)Nc1cc(C(F)(F)F)ccc1F [GW709042A],100%,100%,100%,100%,90%,100%,100%,84%,92%,73%,56%,100%,95%,100%,100%,80%,82%,61%,37%,0%
